{"source": "PubChem BioAssay (EPA / NIEHS)", "note": "Results filed as inconclusive are left out. The source made the active and inactive calls. Rule for the calls: active = hit-call score of the fitted dose curve at least 0.9, where 1 is the maximum; inconclusive = response in the unintended direction; inactive = score below 0.9."}
{"biological_target": "Cytochrome P450 2C19 (Homo sapiens) (UniProt P33261)", "assay": "NVS_ADME_hCYP2C19: NovaScreen (NVS) CYP450-related Enzyme Activity (ADME) Assay for human CYP2C19 (AID 2283113);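 note: potency for inhibition seen as loss of fluorescent signal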", "procedure,_shortened": "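Cell-free assay of recombinant human CYP2C19 expressed in insect cells, with a fluorogenic substrate; fluorescence intensity read 1 hour after dosing. Loss of signal relative to acetonitrile negative control indicates inhibition. Primary screen at 10 uM in duplicate, then concentration series.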"}
{"smiles": "CC(C)CCOCCC(C)C", "AC50": "5000 nM (active)"}
{"smiles": "c1cc[nH]c1", "AC50": "992 nM (active)"}
{"smiles": "Cc1ccc(N=Nc2c(O)ccc3ccccc23)c(C)c1", "AC50": "565 nM (active)"}
{"smiles": "CCCCCCCCCCCCCCC", "AC50": "10000 nM (active)"}
{"smiles": "CCCCCCCCCCCCCCCCCC[N+](C)(C)Cc1ccccc1", "AC50": "1800 nM (active)"}
{"biological_target": "human AKT serine/threonine Kinase 1 (AKT1), AKT1 (gene 207) (UniProt P31749)", "sequence (P31749 whole entry, looked up)": "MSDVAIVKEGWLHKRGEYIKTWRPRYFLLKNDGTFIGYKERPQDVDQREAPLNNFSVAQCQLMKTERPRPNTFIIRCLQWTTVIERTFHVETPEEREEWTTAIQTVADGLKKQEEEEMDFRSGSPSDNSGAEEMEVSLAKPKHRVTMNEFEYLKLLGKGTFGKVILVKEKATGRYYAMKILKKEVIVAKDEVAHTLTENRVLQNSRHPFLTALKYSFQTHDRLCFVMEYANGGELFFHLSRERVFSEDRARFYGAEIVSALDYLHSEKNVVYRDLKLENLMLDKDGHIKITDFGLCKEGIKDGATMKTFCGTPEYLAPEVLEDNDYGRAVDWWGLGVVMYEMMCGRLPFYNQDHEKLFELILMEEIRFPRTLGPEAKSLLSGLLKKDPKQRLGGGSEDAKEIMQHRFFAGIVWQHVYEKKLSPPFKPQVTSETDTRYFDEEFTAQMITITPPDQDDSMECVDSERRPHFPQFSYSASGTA", "assay": "NVS_ENZ_hAKT1: NovaScreen (NVS) Enzymatic Assay for human AKT serine/threonine Kinase 1 (AKT1) (AID 2283138)", "procedure,_shortened": "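Fluorescence and mobility-shift readout of kinase activity, taken 1 h post-dosing in a cell-free format with recombinant protein. Primary screen at 25 uM in duplicate; hits (e.g. 30% inhibition) retested in concentration series topping at 50 uM.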"}
{"smiles": "O=C(CCCN1CCC(O)(c2ccc(Cl)cc2)CC1)c1ccc(F)cc1", "outcome": "inactive"}
{"smiles": "CCCCCCCCCCCCOS(=O)(=O)O", "outcome": "inactive"}
{"smiles": "CCC(C)c1ccccc1O", "note": "(centres undefined)", "outcome": "inactive"}
{"biological_target": "human Beta-secretase (BACE), BACE1 (gene 23621) (UniProt P56817)", "sequence (P56817 whole entry, looked up)": "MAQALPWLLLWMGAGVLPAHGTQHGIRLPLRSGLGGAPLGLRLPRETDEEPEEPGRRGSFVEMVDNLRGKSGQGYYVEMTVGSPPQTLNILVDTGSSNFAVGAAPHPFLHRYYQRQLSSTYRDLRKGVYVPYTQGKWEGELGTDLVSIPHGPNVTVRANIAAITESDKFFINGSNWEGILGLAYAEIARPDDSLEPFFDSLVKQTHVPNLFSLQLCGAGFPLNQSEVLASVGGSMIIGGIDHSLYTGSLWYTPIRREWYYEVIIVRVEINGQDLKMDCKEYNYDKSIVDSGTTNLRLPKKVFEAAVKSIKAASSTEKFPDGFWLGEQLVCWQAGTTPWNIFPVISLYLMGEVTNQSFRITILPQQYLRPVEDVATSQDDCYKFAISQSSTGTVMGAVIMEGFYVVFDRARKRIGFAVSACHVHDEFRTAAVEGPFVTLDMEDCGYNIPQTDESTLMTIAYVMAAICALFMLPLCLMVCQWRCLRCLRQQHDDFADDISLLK", "assay": "NVS_ENZ_hBACE: NovaScreen (NVS) Enzymatic Assay for human Beta-secretase (BACE) (AID 2283140);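 note: hits are inhibitors that reduce fluorescent substrate signal versus DMSO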", "procedure,_shortened": "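SF9-expressed enzyme, cell-free; fluorescent substrate readout after 1 h. Screened at 25 uM single concentration, duplicate; hits retested in concentration series. Activity relative to DMSO baseline, loss-of-signal.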"}
{"smiles": "CCCCc1oc2ccccc2c1C(=O)c1cc(I)c(OCCN(CC)CC)c(I)c1", "AC50": "3910 nM (active)"}
{"smiles": "NS(=O)(=O)O", "outcome": "inactive"}
{"smiles": "CNNCc1ccc(C(=O)NC(C)C)cc1", "outcome": "inactive"}
{"smiles": "CCOC(C)=O", "outcome": "inactive"}
{"smiles": "CCCCCCCCCCCCOS(=O)(=O)O", "AC50": "2910 nM (active)"}
{"smiles": "CN(Cc1cnc2nc(N)nc(N)c2n1)c1ccc(C(=O)N[C@@H](CCC(=O)O)C(=O)O)cc1", "outcome": "inactive"}
